Compound activity: PubChem BioAssay, several laboratories
The list is not random: actives were taken first. Their share in the collection is about 4.1%.
MRP-1 activ: MRP-1 activation | actives 0.61% (n = 140,000) | viability increase, % at 10 µM | H69AR cells + doxorubicin, viability rescue, CellTiter-Glo;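 active means viability gain under doxorubicin at or above a set limit, the compound median plus 3 SD, cut at about 4.7% in these data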;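 further: MRP-1 overexpressing cells given doxorubicin 25 µM after compound pretreatment; 18-22 h compound pretreatment then 72 h with doxorubicin before readout; 0% = doxorubicin-only wells and 100% = vehicle-treated cells without doxorubicin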
MRP reversal: compounds reversing MRP-mediated drug resistance; H69AR cells + 2 uM doxorubicin, CellTiter-Glo, 72 h; differential viability (reversal), % at 10 µM; actives 0.04% (n = 85,000); AID 602;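 active means viability drop by adding the cancer drug above about 55%, with treated viability meeting a 40% cutoff, limit read from the data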;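 further: viability without doxorubicin minus viability with 2 µM doxorubicin for each compound; larger differential means the compound sensitizes cells more to doxorubicin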
Cav32 inh: inhibitors of human Cav3.2 T-type calcium channel. actives 4% (n = 100,000). B-score at 10 µM. AID 449739. Cav3.2-expressing cells, Fluo-4 calcium fluorescence FDSS; stronger effect = lower value. O95180;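 active means single-dose well whose peak fluorescence ratio is a statistical outlier from its plate by either plate-standardised score or position-corrected B-score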
Mac1 fbg inh: CD11b/CD18-fibrinogen binding inhibition; P05107+P11215; AID 1497; inhibition, % at 10 µM; K562 CD11b/CD18 adhesion to fibrinogen, ATPlite luminescence; Mn2+ added to activate the integrin; actives 0.54% (n = 93,000);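 active means primary inhibition of 50% or more at 10 µM, then 40% or more on retest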
Pyk2 oligo antag: Pyk2 (human) oligomerization antagonism; z-score (the deposit names both 25 µM and 10 µM); Q293 cells, Pyk2 FERM NanoBiT luminescence; stronger effect = lower value; Q14289; actives 0.83% (n = 99,000); AID 1347419;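 active means Z-score of -3 or lower, scaled per plate to the spread of control and sample wells; inactive means z-score above -3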;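 further: negative z-score means lost luminescence so less FERM oligomerization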
Mac1 fbg enh: CD11b/CD18-fibrinogen binding enhancement | P05107+P11215 | K562 CD11b/CD18 adhesion to fibrinogen, ATPlite luminescence | activation, % at 10 µM | actives 0.07% (n = 93,000);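 active means 10 µM primary screen giving 50% or more activity, confirmed by 40% or more on retest at that dose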
An asterisk follows results filed as active; nt = no result given.

SMILES	MRP-1 activ	MRP reversal	Cav32 inh	Mac1 fbg inh	Pyk2 oligo antag	Mac1 fbg enh
Cc1ccc(-c2csc(C3C(N)=NC(S)=C(C#N)C34CCCCC4)n2)cc1 (stereo unspecified)	-3	nt	-0.39	-1	-1.8	14
Nc1c(S(=O)(=O)c2cccc(Cl)c2)c2nc3ccccc3nc2n1CCN1CCOCC1	-1	-9	-0.92	-15	-0.79	8
COc1ccc(NC2=Nc3ccccc3N3C2=Nc2c(c(C)nn2-c2ccc(C)cc2)C3c2cccnc2)cc1 (stereo unspecified)	8.8*	3	-0.0028	7	-2.6	32
CCCCn1c(CN2CCN(c3cccc(Cl)c3)CC2)nc2c1c(=O)n(C)c(=O)n2C	-2	7	-6.9*	90	0.46	-12
O=C(NCCCN1CCOCC1)c1ccccc1NS(=O)(=O)c1cc([N+](=O)[O-])ccc1Cl	-1	nt	nt	-14	nt	-1
COCc1cc(C)nc(OCC(=O)N/N=C/c2ccc(-c3cc([N+](=O)[O-])ccc3C)o2)c1C#N	4.7*	nt	-1.9	-12	-2.5	-2
N#CC1=C(N)SC(N)=C(C#N)C1c1cccc(O)c1	5.1*	-14	0.03	nt	-0.53	nt
Cc1cc(C)nc(N(C#N)Cc2ccccc2)n1	-2	17	0.46	-6	-0.77	-3
N#Cc1c(NCCO)nc(NCc2ccccc2)c2c1CCN(Cc1ccccc1)C2	-5	15	-3.6*	11	nt	-2
NC(=O)c1ccccc1NC(=O)CCCN1C(=O)CCC1=O	-2	2	-0.64	-12	0.42	2
CCCC(C(=O)NCc1ccco1)N(C(=O)CNS(=O)(=O)c1ccccc1)c1ccccc1OC (stereo unspecified)	-2	-11	-5.4*	-2	-0.2	10
COc1ccccc1N(CC(=O)NCc1ccccc1)S(C)(=O)=O	1	5	0.24	-27	1.4	4
COc1cc2nc(=S)n3[nH]c(CCn4c(C)nc5ccccc54)nc3c2cc1OC	-2	2	3.3*	-21	0.58	1
CCCC(=O)NC(=S)Nc1ccccc1C(=O)OC	-3	nt	0.76	nt	-0.39	nt
Cc1ccc(-c2cc(C(=O)NCc3ccc4c(c3)OCO4)no2)cc1	1	-9	-0.24	9	-1	-2
Cc1ccc(N/C(SCc2ccccc2C)=C(/C#N)C(=O)NCc2ccco2)cc1C	-5	15	-5.3*	9	0.28	-5
CC(C)(C)n1ncc2c(=O)n(Cc3ccc(Cl)cc3Cl)cnc21	-1	nt	-1.6	50*	-1	5
CC(C)(C)C(=O)Cn1c(=N)n(Cc2ccccc2Cl)c2ccccc21	0	7	-5*	-32	0.62	2
CCOC(=O)C1=C(CN2c3ccccc3CC2C)NC(=O)NC1c1ccccc1 (stereo unspecified)	0	11	-7.8*	-5	-0.47	1
CCOc1cc(N2CCOCC2)c(OCC)cc1NC(=O)Cc1ccccc1OC	0	nt	nt	nt	0.91	nt
CCN1CCN(C(=O)C2CCN(C(=O)c3cc4sccc4n3CC)CC2)CC1	0	-2	0.064	4	nt	-1
CCCCCc1c2c(cc(O)c1C(=O)O)OC(=O)c1c(cc(OC)cc1C(=O)CCCC)O2	nt	nt	-3.9*	nt	nt	nt
CCOC(=O)/C(=C/c1c2ccccc2cc2ccccc12)NC(=O)c1ccccc1	-1	nt	-0.45	nt	-0.51	nt
COc1cc2c(O)c3c(c(-c4ccc5c(c4)OCO5)c2cc1OC)C(=O)OC3	-6	1	-4.2*	nt	-2.8	nt
COc1ccccc1C1CC(c2ccc(Cl)cc2Cl)Nc2nc(N)nn21 (stereo unspecified)	5.6*	6	-1.3	-9	nt	-1
SMILES	MRP-1 activ	MRP reversal	Cav32 inh	Mac1 fbg inh	Pyk2 oligo antag	Mac1 fbg enh
CCCCOc1ccc(Br)cc1/C(C)=N/NC1=NCCN1	-8	-7	-6.7*	nt	0.55	nt
Cc1cccc(C)c1NC(=O)C(NS(=O)(=O)c1cccs1)c1ccccc1 (stereo unspecified)	-1	nt	nt	nt	nt	nt
O=C(CNS(=O)(=O)c1ccc(Br)s1)Nc1ccc2c(c1)OCCO2	-1	-6	-1.1	11	2.3	-2
COc1ccc(OC)c(S(=O)(=O)n2ccnc2C)c1	-1	-6	0.53	0	0.71	-4
COc1ccccc1C(=O)ON=C1c2ccccc2-c2ccccc21	-2	nt	nt	nt	nt	nt
CCC1SC2=NC(C)=C(C(=O)OCC(C)C)C(/C=C/c3ccccc3OC)N2C1=O (stereo unspecified)	-4	11	-2.3	10	-0.13	-2
COc1ccc(Cl)cc1NS(=O)(=O)c1ccc(OC)c(OC)c1	-3	3	-1	nt	-0.57	nt
CC1(C)CC(CCNS(=O)(=O)c2ccccc2)(c2ccccc2)CCO1 (stereo unspecified)	-1	nt	nt	nt	nt	nt
Cc1csc(NC(=O)Cc2coc3cc(C)c(C(C)C)cc23)n1	-1	8	-6.1*	26	-1.2	-2
CCC1Oc2ccc(C)cc2N(CC(=O)NCC2COc3ccccc3O2)C1=O (stereo unspecified)	1	-14	-5.2*	4	nt	2
CC1CC(N(C(=O)c2ccco2)c2ccccc2)c2ccccc2N1C(=O)c1ccco1 (stereo unspecified)	-2	0	-5.3*	6	-3	1
CCCCCn1c(CN2CCN(c3cc(Cl)ccc3C)CC2)nc2c1c(=O)[nH]c(=O)n2C	-3	-24	-4.4*	30	-0.26	-3
O=C1CCc2cc(S(=O)(=O)N3CCN(Cc4ccc5c(c4)OCO5)CC3)ccc2N1	-2	nt	-0.091	9	2.2	-3
CC(NC(=O)CCCCCCN1C(=O)c2ccccc2C1=O)c1ccc2c(c1)CCCC2 (stereo unspecified)	-1	nt	nt	20	nt	1
N#Cc1c(NC(=O)c2ccccc2Cl)n(Cc2ccccc2)c2nc3ccccc3nc12	-5	nt	nt	100*	-2.5	-6
Cc1cc(C)nc(N(C#N)C(C)C(=O)N(C)C)n1 (stereo unspecified)	-3	nt	nt	nt	nt	nt
COc1ccc(CCNC(=O)C2CCN(Cc3nc(-c4ccccc4C)oc3C)CC2)cc1OC	-5	4	-0.069	16	0.39	-9
COc1ccccc1C(=O)Nc1nc(-c2cccs2)c(NC(C)=O)s1	1	-16	0.11	7	-0.66	1
CCSC(=O)CCCCCCCCCCCO	-1	nt	-0.18	nt	0.47	nt
CCN(CC)C(=O)CN(c1cc(Cl)ccc1OC)S(=O)(=O)c1ccc(C)c([N+](=O)[O-])c1	-2	nt	nt	nt	nt	nt
Cc1cc2c(=O)n(Cc3ccco3)c(SCC(=O)c3ccc(Cl)s3)nc2s1	0	-8	-4.7*	62	0.21	1
CN(C1CCCCC1)S(=O)(=O)c1ccc(NC(=S)NC(=O)c2cccs2)cc1	-4	nt	-5.7*	nt	-1.3	nt
O=C(NCc1ccc2c(c1)OCO2)c1cc(-c2ccccc2)on1	-2	0	-4.6*	-18	0.46	21
